Records with an inconclusive call do not appear. The source holds several records for some structures; these can differ, active in one and inactive in another. Unmarked numbers belong to inactive results. Active and inactive are the calls of the source. Unless noted, calls follow the shape of the dose curve; as a rule, active = well fitted cell-killing curve with a large enough effect in the repeat runs; inconclusive = weak or mixed curves, or effect the other way; inactive = flat fitted curve, though single readings scatter.
System: not listed separately
Test: qHTS assay to identify small molecule that activate the aryl hydrocarbon receptor (AhR) signaling pathway - cell viability counter screen (AID 743086); also: nearly all actives have a fitted effect of over 45% in size; also: potency is read from the fitted curve at half-maximal effect;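 as to viability change, negative = cytotoxic: HepG2 liver cells carrying the AhR DRE luciferase reporter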
Conditions: HepG2-AhR-luc viability, CellTiter-Fluor, 24 h; series mostly up to 70.3 µM; viability change, negative = cytotoxic: at the top concentration
Summary of the method: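 Cytotoxicity counter screen: CellTiter-Fluor signal (30 min, 37 C) in 4000 HepG2 cells/well carrying the DRE-luciferase reporter, following 24 h compound exposure at 37 C.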
% is scaled to controls: 0 for no effect and ±100 for the full control effect.

Compound | viability change, negative = cytotoxic | Potency
CC(=O)OCC(=O)[C@@]1(O)CC[C@H]2[C@@H]3CCC4=CC(=O)C=C[C@]4(C)[C@@]3(F)[C@@H](O)C[C@@]21C | -0.909% [at 32.5 µM] | 
CC1(C)C(=O)NC(=O)N1CO | 8.52% | 
O=C(OCCOCCOCCOC(=O)c1ccccc1)c1ccccc1 | -0.105% | 
NC(=O)c1ccccc1 | -0.841% [at 95 µM] | 
CC(COc1ccccc1)NC(C)C(O)c1ccc(O)cc1 (centres undefined) | -0.748% [at 32.5 µM] | 
O=[N+]([O-])c1ccc(Cl)cc1Cl | 0.581% | 
C=CC(=O)NC(C)(C)C | 9.02% | 
CCCC1CCOC(C)S1 (centres undefined) | 0.908% | 
CCCCCCCCCCCCCCCCC(=O)O | -2.35% | 
CCCCCCCCS | 7.08% [at 95 µM] | 
C=C(C)C(=O)OCCCCCCCCCCOC(=O)C(=C)C | -1.71% | 
CCCCCCCCCCCCCCCCCCCl | -5.7% [at 8.47 µM] | 
CCCC(=O)OCc1ccccc1 | -8.03% | 
CC1=CC(=C(c2ccc(N)cc2)c2ccc(N)cc2)C=CC1=N | -14.7% [at 8.47 µM] | 18.8 µM (active)
C[C@@H](O)[C@H]1C(=O)N2C(C(=O)O)=C(S[C@@H]3CN[C@H](CNS(N)(=O)=O)C3)[C@H](C)[C@H]12 | -9.21% | 
Nc1cccc2c(=O)[nH][nH]c(=O)c12 | 7.16% [at 95 µM] | 
CCCc1ccc(OC)cc1 | 2.58% [at 95 µM] | 
FC1(F)C(F)(F)C(F)(F)C2(F)C(F)(C1(F)F)C(F)(F)C(F)(F)C1(F)C(F)(F)C(F)(F)C(F)(F)C(F)(F)C12F (centres undefined) | -1.26% | 
O=C1CCCN1CCO | 2.41% | 
COC(=O)c1cc(Cl)ccc1[N+](=O)[O-] | 0.553% | 

Compound | viability change, negative = cytotoxic | Potency
OCCOc1cccc(OCCO)c1 | -0.258% | 
O=C(O)c1ccc2cc(O)ccc2c1 | -1.03% | 
C=CC(=O)OCCCCCCCCCC | -1.26% | 
CCCOC(C)=O | 5.93% | 
CC(Cc1ccccc1)(NC(=O)CN)c1ccccc1 (centres undefined) | -1.67% | 
CCOC(OCC)OCC | 6.22% | 
C[Si](C)(C)O[Si](C)(C)O[Si](C)(C)C | -0.215% | 
CCCCCCCCCCCC(=O)OCC | -2.63% | 
CC(C)Cc1nccs1 | -7.81% [at 95 µM] | 
O=C(c1ccc(Cl)cc1)c1ccc(Cl)cc1 | 11.8% | 
CCCCCCCCCCCCN1CCOCC1 | 7.09% | 
O=Cc1ccc([N+](=O)[O-])cc1 | -5.34% [at 95 µM] | 
CC1=C(C)C(=O)C(CCCCC#CCCCC#CCO)=C(C)C1=O | -1.36% | 
O=C1OC(=O)C2CC=CCC12 (centres undefined) | -5.09% [at 95 µM] | 
N#Cc1ccc(CC(=O)c2cccc(C(F)(F)F)c2)cc1 | 3.62% | 
N#C[C@@H]1CC(F)(F)CN1C(=O)CNC1CC2CCC(C1)N2c1ncccn1 (some centres undefined) | 0.225% | 
O=[N+]([O-])c1cccc(I)c1 | 11.3% | 
C=C[Si]1(C)O[Si](C)(C=C)O[Si](C)(C=C)O[Si](C)(C=C)O1 (centres undefined) | -12.6% | 
OCCCO | 6.75% [at 95 µM] | 

Molecular target: Peroxisome proliferator-activated receptor gamma (Homo sapiens) (UniProt P37231)
Sequence (P37231 whole entry, looked up): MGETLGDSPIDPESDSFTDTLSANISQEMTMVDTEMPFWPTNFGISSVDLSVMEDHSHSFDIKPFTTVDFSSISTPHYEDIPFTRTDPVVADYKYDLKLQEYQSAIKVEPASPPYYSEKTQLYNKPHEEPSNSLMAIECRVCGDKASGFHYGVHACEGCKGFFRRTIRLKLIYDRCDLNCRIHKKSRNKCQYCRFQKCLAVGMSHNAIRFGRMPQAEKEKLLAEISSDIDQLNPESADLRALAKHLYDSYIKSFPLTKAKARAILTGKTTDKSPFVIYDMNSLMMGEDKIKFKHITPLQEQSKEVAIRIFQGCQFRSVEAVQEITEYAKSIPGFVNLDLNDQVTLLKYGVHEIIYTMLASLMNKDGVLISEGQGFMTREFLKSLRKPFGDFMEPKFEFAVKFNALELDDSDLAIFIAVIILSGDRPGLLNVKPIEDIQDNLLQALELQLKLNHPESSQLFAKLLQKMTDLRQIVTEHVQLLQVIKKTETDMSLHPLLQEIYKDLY
Test: qHTS assay to identify small molecule agonists of the peroxisome proliferator-activated receptor gamma (PPARg) signaling pathway (AID 743094; active = well fitted activation curve with a large enough effect in the signal ratio in the repeat runs, not every such curve was filed as active; the % refers to the signal ratio)
Conditions: HEK293H PPARg-UAS-bla, beta-lactamase FRET ratio, 17 h; series mostly up to 57 µM; activation: at the top concentration
Summary of the method: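 Beta-lactamase FRET fluorescence was the read-out after a 1 h room-temperature substrate step, following 17 h compound treatment at 37C of HEK293H cells expressing a UAS-driven bla reporter responsive to PPARg.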

Compound | activation
CC(=O)OCC(=O)[C@@]1(O)CC[C@H]2[C@@H]3CCC4=CC(=O)C=C[C@]4(C)[C@@]3(F)[C@@H](O)C[C@@]21C | 8.21% [at 26.2 µM]
CC1(C)C(=O)NC(=O)N1CO | -0.742%
O=C(OCCOCCOCCOC(=O)c1ccccc1)c1ccccc1 | 0.16%
NC(=O)c1ccccc1 | 3.79% [at 78.9 µM]
CC(COc1ccccc1)NC(C)C(O)c1ccc(O)cc1 (centres undefined) | -0.0107% [at 26.2 µM]
O=[N+]([O-])c1ccc(Cl)cc1Cl | -0.372%
C=CC(=O)NC(C)(C)C | -0.214%
CCCC1CCOC(C)S1 (centres undefined) | 2.18%
CCCCCCCCCCCCCCCCC(=O)O | 2.92%
CCCCCCCCS | -0.493% [at 78.9 µM]
C=C(C)C(=O)OCCCCCCCCCCOC(=O)C(=C)C | -2.36%
CCCCCCCCCCCCCCCCCCCl | -5.7% [at 7.08 µM]
CCCC(=O)OCc1ccccc1 | -2.99%
CC1=CC(=C(c2ccc(N)cc2)c2ccc(N)cc2)C=CC1=N | -4.84% [at 7.08 µM]
C[C@@H](O)[C@H]1C(=O)N2C(C(=O)O)=C(S[C@@H]3CN[C@H](CNS(N)(=O)=O)C3)[C@H](C)[C@H]12 | 0.436%
Nc1cccc2c(=O)[nH][nH]c(=O)c12 | -5.71% [at 78.9 µM]
CCCc1ccc(OC)cc1 | 1.87% [at 78.9 µM]
FC1(F)C(F)(F)C(F)(F)C2(F)C(F)(C1(F)F)C(F)(F)C(F)(F)C1(F)C(F)(F)C(F)(F)C(F)(F)C(F)(F)C12F (centres undefined) | 0.547%
O=C1CCCN1CCO | 5.87%
COC(=O)c1cc(Cl)ccc1[N+](=O)[O-] | -0.423%

Compound | activation
OCCOc1cccc(OCCO)c1 | 4.65%
O=C(O)c1ccc2cc(O)ccc2c1 | -1.61%
C=CC(=O)OCCCCCCCCCC | -4.49%
CCCOC(C)=O | -3.86%
CC(Cc1ccccc1)(NC(=O)CN)c1ccccc1 (centres undefined) | -4.28%
CCOC(OCC)OCC | 2.95%
C[Si](C)(C)O[Si](C)(C)O[Si](C)(C)C | -7.15%
CCCCCCCCCCCC(=O)OCC | -0.607%
CC(C)Cc1nccs1 | 2.74% [at 78.9 µM]
O=C(c1ccc(Cl)cc1)c1ccc(Cl)cc1 | 2.83%
CCCCCCCCCCCCN1CCOCC1 | -4.33%
O=Cc1ccc([N+](=O)[O-])cc1 | -4.51% [at 78.9 µM]
CC1=C(C)C(=O)C(CCCCC#CCCCC#CCO)=C(C)C1=O | -3.68%
O=C1OC(=O)C2CC=CCC12 (centres undefined) | -2.35% [at 78.9 µM]
N#Cc1ccc(CC(=O)c2cccc(C(F)(F)F)c2)cc1 | -3.21%
N#C[C@@H]1CC(F)(F)CN1C(=O)CNC1CC2CCC(C1)N2c1ncccn1 (some centres undefined) | 2.92%
O=[N+]([O-])c1cccc(I)c1 | -3.62%
C=C[Si]1(C)O[Si](C)(C=C)O[Si](C)(C=C)O[Si](C)(C=C)O1 (centres undefined) | -2.47%
OCCCO | -0.112% [at 78.9 µM]

— PubChem BioAssay (Tox21)
